Compounds without any hit were thinned out: in the full panel of roughly 79,000, 15% have a hit. A number with no mark means an inactive call. Activity calls are given as the source filed them. Rule as the data show it: active = growth inhibition above about 70%; inactive = the rest.
Assay: NCI Yeast Anticancer Drug Screen. Data for the rad18 strain (AID 177)
Conditions: S. cerevisiae rad18 mutant growth inhibition, stronger effect = higher value
Experimental: Growth inhibition of yeast strains with defined genetic alterations is measured as a screen for potential anti-cancer activity. Selected strains with alterations in DNA damage repair or cell cycle control were exposed to compounds and growth inhibition was measured relative to vehicle treated controls. The strain used in this assay is rad18

Row | Compound | growth inhibition (at 1.2 µM) | growth inhibition (at 3.7 µM) | growth inhibition (at 11.0 µM) | growth inhibition (at 33.0 µM) | growth inhibition (at 100.0 µM)
1 | CN(C)CCNc1cccc2sc3ccc(O)cc3c(=O)c12 | -2% | -2% | -1% | 1% | 5%
2 | Cc1c(-c2ccccc2)[nH]c2ccccc12 | 3% | 5% | -9% | 97% (active) | 99% (active)
3 | CN=C(N)N/N=C(\C)c1ccc2oc3ccc(/C(C)=N/NC(N)=NC)cc3c2c1 | -13% | -13% | 70% (active) | 98% (active) | 98% (active)
4 | Clc1cc(-c2ccccc2)nc2ccccc12 | 16% | 9% | 25% | 59% | 91% (active)
5 | S=P(N1CC1)(N1CC1)N1CC1 | -3% | -1% | 6% | 24% | 78% (active)
6 | CCc1nc(N)nc(N)c1-c1ccc(NCCCCCCN)c([N+](=O)[O-])c1 | -4% | -6% | -5% | -17% | -23%
7 | CN(C)c1ccc(/C=C/c2ccnc3ccccc23)cc1N | -4% | -3% | -8% | 11% | 32%
8 | CCCCCCSc1nc(COC(=O)NC)c(COC(=O)NC)n1C | -1% | -1% | -1% | 33% | 98% (active)

— PubChem BioAssay (NCI)
